# Inconclusive results are not listed. Activity calls are given as the source filed them. The calls were made as follows, unless noted: active = hit-call score of the fitted dose curve at least 0.9, where 1 is the maximum; inactive = score below 0.9.
# Legend:
# [1] = molecular target: Hepatocyte nuclear factor 4-alpha (Homo sapiens) (UniProt P41235); experiment: ATG_HNF4a_TRANS: Attagene TRANS-FACTORIAL HepG2 Assay for human Hepatocyte Nuclear Factor 4 alpha (HNF4a) (AID 2282982; active = hit-call score of the fitted dose curve at least 0.9, where 1 is the maximum); details: HepG2 HNF4a transactivation reporter, mRNA readout
# Chain of Hepatocyte nuclear factor 4-alpha (Homo sapiens) (P41235 whole entry, looked up, the tested form may be a part): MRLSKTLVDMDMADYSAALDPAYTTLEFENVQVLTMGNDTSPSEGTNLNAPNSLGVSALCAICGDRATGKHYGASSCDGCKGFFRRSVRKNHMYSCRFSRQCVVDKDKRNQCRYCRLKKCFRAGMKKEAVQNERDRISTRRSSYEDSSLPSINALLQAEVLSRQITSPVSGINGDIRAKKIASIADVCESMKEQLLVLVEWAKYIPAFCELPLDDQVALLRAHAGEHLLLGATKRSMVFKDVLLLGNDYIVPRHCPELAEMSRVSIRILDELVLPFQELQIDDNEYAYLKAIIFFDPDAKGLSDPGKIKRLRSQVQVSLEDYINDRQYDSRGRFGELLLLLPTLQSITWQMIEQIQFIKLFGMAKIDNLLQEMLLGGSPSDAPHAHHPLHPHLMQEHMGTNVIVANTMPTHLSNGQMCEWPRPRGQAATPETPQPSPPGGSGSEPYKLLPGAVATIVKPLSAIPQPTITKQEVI
# Method in brief: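 In this trans-factorial format, a chimeric HNF4a-GAL4 fusion drives a GAL4-UAS reporter in transfected HepG2 liver cells. After 24 h treatment, reporter mRNA induction is measured by RT-PCR with capillary electrophoresis, relative to DMSO.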
# [2] = ATG_M_32_TRANS: Attagene TRANS-FACTORIAL HepG2 Assay for M32 Transcription Factor (Internal Marker) (AID 2282984; active = hit-call score of the fitted dose curve at least 0.9, where 1 is the maximum;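 also: transcript level of a background control reporter unit measured by RT-PCR and capillary electrophoresis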); details: HepG2 Attagene TRANS M32 internal marker reporter
# Method in brief: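 After 24 h dosing of transfected HepG2 cells, total RNA was reverse-transcribed, reporter sequences PCR-amplified, 6-FAM labelled by primer extension and HpaI-digested before capillary electrophoresis. Signal increase over DMSO was fitted.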
# [3] = molecular target: Nuclear receptor subfamily 4 group A member 2 (Homo sapiens) (UniProt P43354); experiment: ATG_NURR1_TRANS: Attagene TRANS-FACTORIAL HepG2 Assay for human Nuclear Receptor Related Protein 1 (NURR1) (AID 2282985; active = hit-call score of the fitted dose curve at least 0.9, where 1 is the maximum); details: HepG2 Attagene TRANS reporter, mRNA readout
# Chain of Nuclear receptor subfamily 4 group A member 2 (Homo sapiens) (P43354 whole entry, looked up, the tested form may be a part): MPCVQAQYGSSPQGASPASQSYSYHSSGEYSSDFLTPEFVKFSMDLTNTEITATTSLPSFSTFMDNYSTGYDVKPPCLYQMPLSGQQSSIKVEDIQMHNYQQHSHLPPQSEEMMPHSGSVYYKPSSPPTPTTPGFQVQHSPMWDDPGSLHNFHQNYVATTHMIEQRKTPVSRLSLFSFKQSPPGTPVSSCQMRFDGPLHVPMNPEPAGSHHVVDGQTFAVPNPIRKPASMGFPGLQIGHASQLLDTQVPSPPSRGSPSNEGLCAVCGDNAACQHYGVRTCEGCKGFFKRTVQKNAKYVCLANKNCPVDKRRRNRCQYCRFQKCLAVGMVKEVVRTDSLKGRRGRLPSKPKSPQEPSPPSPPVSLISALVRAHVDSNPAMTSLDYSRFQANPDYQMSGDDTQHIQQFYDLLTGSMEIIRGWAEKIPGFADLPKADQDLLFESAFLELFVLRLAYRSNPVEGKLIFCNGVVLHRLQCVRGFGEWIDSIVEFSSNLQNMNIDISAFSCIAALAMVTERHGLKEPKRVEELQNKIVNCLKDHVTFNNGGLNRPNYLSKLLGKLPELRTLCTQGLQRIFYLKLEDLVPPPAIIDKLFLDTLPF
# Method in brief: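 Chimeric NR-Gal4 fusion activity measured in HepG2 after 24 h treatment. Reporter transcripts detected by RT-PCR and capillary electrophoresis fluorescence; positive-direction curve fitting against DMSO.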
# [4] = molecular target: Transcriptional activator Myb (Homo sapiens) (UniProt P10242); experiment: ATG_Myb_CIS: Attagene CIS-FACTORIAL HepG2 Assay for human Myeloblastosis (Myb) Proto-Oncogene Transcription Factor (AID 2282986); details: HepG2 Attagene CIS-FACTORIAL Myb reporter transcription; actives raise or lower the signal
# Chain of Transcriptional activator Myb (Homo sapiens) (P10242 whole entry, looked up): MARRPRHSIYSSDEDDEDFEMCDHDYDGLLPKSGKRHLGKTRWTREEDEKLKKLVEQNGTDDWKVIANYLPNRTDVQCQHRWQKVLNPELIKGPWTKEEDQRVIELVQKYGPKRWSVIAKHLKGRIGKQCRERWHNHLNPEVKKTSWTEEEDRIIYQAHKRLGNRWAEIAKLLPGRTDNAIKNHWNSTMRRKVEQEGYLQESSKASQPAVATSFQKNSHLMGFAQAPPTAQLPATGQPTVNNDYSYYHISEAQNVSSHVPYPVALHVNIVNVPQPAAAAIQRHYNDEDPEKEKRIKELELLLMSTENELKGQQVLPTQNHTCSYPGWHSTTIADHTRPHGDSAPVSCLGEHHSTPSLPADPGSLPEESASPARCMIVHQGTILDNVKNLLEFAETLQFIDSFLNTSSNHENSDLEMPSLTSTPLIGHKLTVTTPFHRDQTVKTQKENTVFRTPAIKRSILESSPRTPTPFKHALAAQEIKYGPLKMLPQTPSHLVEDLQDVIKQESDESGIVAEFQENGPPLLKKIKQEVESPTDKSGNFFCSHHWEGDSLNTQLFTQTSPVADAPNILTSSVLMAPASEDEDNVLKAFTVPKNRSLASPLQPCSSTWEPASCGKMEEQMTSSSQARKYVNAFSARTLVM
# Method in brief: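 Fluorescence signals from capillary electrophoresis of RT-PCR-amplified reporter cDNA give the read-out. Cells: HepG2 transfected with multiple cis-regulated reporter units. Exposure lasts 24 hours; DMSO defines baseline for gain or loss of signal.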
# [5] = molecular target: Nuclear respiratory factor 1 (Homo sapiens) (UniProt Q16656); experiment: ATG_NRF1_CIS: Attagene CIS-FACTORIAL HepG2 Assay for human Nuclear Respiratory Factor 1 (NRF1) Orphan Gene (AID 2282987); details: HepG2 NRF1 cis-element reporter, Attagene multiplex; actives raise or lower the signal
# Chain of Nuclear respiratory factor 1 (Homo sapiens) (Q16656 whole entry, looked up): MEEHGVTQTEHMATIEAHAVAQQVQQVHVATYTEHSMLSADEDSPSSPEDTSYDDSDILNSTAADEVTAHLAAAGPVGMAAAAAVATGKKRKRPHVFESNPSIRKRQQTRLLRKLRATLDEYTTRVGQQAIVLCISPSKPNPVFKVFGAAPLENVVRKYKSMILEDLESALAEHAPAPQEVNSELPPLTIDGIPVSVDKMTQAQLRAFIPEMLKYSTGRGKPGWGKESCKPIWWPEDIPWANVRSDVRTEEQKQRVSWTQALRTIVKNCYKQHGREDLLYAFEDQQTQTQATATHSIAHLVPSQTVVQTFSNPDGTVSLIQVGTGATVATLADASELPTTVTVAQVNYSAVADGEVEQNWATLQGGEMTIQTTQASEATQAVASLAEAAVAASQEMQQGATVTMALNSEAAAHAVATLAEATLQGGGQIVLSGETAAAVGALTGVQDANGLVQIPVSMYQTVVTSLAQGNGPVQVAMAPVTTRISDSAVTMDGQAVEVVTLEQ
# Method in brief: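 Transcriptional reporter readout, one component of a 52-endpoint multiplexed HepG2 panel. Exposure 24 h; mRNA detected via RT-PCR and fluorescent capillary electrophoresis; fitting in both directions against DMSO.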
# [6] = ATG_NFI_CIS: Attagene CIS-FACTORIAL HepG2 Assay for human Nuclear Factor I (NFI) (AID 2282989); details: HepG2 cis-regulatory reporter, NFI response element transcription; actives raise or lower the signal
# Method in brief: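 Endogenous TF activity in HepG2 cells transiently transfected with cis-element-driven multiplexed reporter units, read 24 h after dosing. Reporter mRNA quantified by RT-PCR, 6-FAM labelling, HpaI digestion and capillary electrophoresis; bidirectional fit versus DMSO.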
# [7] = ATG_NF_kB_CIS: Attagene CIS-FACTORIAL HepG2 Assay for human Nuclear Factor Kappa B (NF-kB) (AID 2282991); details: HepG2 Attagene cis-factorial NF-kB reporter mRNA; actives raise or lower the signal
# Method in brief: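 HepG2, transient multi-reporter transfection, cis promoter elements (endogenous TFs). 24 h exposure. Total RNA → RT → PCR → 6-FAM label → HpaI → CE. Gain/loss vs DMSO.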
# [8] = ATG_NRF2_ARE_CIS: Attagene CIS-FACTORIAL HepG2 Assay for human Nuclear Factor Erythroid 2 Related Factor 2 (NFR2) response to Antioxidant Response Elements (ARE) (AID 2282992); details: HepG2 Attagene ARE/NRF2 reporter, transcription factor activity; actives raise or lower the signal;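 as to AC50: reporter mRNA level measured by RT-PCR and capillary electrophoresis fluorescence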
# Method in brief: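 Readout: reporter mRNA quantified by RT-PCR plus FAM-labelled primer extension, HpaI digestion and capillary electrophoresis, 24 h after dosing transfected HepG2 cells. Gain or loss of signal is fitted bidirectionally against DMSO baseline.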
# [9] = ATG_Oct_MLP_CIS: Attagene CIS-FACTORIAL HepG2 Assay for human Octamer-Binding Transcription Factor (Oct) (AID 2282993); details: HepG2 Attagene cis-factorial Oct reporter, mRNA; actives raise or lower the signal
# Method in brief: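 HepG2 cells transiently transfected with cis-element-driven reporter transcription units (endogenous TF activity); 24 h compound exposure. Reporter mRNA quantified by RT-PCR, 6-FAM labelling, HpaI digestion and capillary electrophoresis; bidirectional fit versus DMSO baseline.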
# [10] = molecular target: Cellular tumor antigen p53 (Homo sapiens) (UniProt P04637); experiment: ATG_p53_CIS: Attagene CIS-FACTORIAL HepG2 Assay for human p53 Transcription Factor (AID 2282994); details: HepG2 p53 cis-element reporter, Attagene mRNA; actives raise or lower the signal
# Chain of Cellular tumor antigen p53 (Homo sapiens) (P04637 whole entry, looked up): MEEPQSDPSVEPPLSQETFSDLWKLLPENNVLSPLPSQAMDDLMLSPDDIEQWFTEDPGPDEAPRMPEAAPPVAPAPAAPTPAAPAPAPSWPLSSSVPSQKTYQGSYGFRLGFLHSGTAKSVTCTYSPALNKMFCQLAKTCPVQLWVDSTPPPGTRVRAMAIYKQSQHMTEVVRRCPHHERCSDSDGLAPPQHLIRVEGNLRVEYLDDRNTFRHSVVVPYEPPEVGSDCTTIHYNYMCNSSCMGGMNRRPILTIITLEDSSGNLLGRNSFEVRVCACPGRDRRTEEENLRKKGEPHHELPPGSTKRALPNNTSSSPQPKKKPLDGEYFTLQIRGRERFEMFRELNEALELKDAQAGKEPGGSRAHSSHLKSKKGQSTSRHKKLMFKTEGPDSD
# Method in brief: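 Read-out: reporter mRNA by RT-PCR plus capillary electrophoresis with fluorescence detection. Human HepG2 liver cells carried transfected multi-reporter cis-element constructs, dosed 24 h. Gain or loss of signal fitted bidirectionally against DMSO control.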
# [11] = molecular target: human Peroxisome Proliferator-activated Receptor alpha (PPARa), PPARA (gene 5465) (UniProt Q07869); experiment: ATG_PPARa_TRANS: Attagene TRANS-FACTORIAL HepG2 Assay for human Peroxisome Proliferator-activated Receptor alpha (PPARa) (AID 2283001; active = hit-call score of the fitted dose curve at least 0.9, where 1 is the maximum)
# Chain of human Peroxisome Proliferator-activated Receptor alpha (PPARa), PPARA (gene 5465) (Q07869 whole entry, looked up): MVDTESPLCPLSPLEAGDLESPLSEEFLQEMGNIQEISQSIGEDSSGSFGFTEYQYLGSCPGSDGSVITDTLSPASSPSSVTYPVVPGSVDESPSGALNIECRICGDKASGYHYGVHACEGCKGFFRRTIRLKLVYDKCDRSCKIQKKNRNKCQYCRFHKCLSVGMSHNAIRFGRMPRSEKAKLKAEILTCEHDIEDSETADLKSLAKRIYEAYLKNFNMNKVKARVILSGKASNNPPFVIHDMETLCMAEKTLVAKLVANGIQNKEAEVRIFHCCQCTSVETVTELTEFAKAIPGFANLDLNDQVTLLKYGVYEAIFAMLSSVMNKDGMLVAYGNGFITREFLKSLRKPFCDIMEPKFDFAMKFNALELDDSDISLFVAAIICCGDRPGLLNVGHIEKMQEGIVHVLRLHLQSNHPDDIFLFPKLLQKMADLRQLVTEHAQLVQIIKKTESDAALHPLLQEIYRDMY
# Method in brief: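 Cells (HepG2) are transfected with multiple reporter transcription units, exposed to chemical for 24 h, then total RNA is reverse-transcribed and amplified. Labelled products are quantified by capillary electrophoresis; induction is referenced to DMSO.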
# [12] = ATG_M_06_TRANS: Attagene TRANS-FACTORIAL HepG2 Assay for M06 Transcription Factor (Internal Marker) (AID 2282983; active = hit-call score of the fitted dose curve at least 0.9, where 1 is the maximum); details: HepG2 Attagene TRANS M06 internal marker reporter
# Method in brief: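 Background-control reporter readout: after 24 h chemical exposure of transiently transfected HepG2 (GAL4-UAS reporter units), mRNA quantified by RT-PCR with fluorescent labeling and capillary electrophoresis. Gain-of-signal fitting against DMSO baseline.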
# [13] = molecular target: Myc proto-oncogene protein (Homo sapiens) (UniProt P01106); experiment: ATG_Myc_CIS: Attagene CIS-FACTORIAL HepG2 Assay for human Myelocytomatosis (Myc) Proto-Oncogene Transcription Factor (AID 2282990); details: HepG2, Attagene cis-reporter transcription factor activity; actives raise or lower the signal
# Chain of Myc proto-oncogene protein (Homo sapiens) (P01106 whole entry, looked up): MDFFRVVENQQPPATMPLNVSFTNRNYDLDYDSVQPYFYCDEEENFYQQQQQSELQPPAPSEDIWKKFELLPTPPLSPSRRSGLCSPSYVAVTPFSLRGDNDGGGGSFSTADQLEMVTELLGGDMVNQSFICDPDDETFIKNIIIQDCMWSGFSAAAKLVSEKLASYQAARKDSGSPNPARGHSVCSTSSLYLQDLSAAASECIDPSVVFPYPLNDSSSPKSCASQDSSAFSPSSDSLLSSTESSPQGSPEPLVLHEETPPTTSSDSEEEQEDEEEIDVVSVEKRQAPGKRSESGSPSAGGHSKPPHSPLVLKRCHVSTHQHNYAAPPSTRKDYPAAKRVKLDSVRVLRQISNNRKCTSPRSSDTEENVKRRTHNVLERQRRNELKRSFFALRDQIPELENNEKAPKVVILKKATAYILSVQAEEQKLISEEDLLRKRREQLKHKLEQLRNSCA
# Method in brief: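 DMSO-normalised, bidirectionally fitted reporter mRNA signal. HepG2 cells transfected with cis reporter constructs, treated 24 h; transcripts detected by RT-PCR, 6-FAM primer extension and CE.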
# [14] = BSK_3C_TissueFactor: BioMAP Diversity Plus: 3C Assay for Tissue Factor Biomarker Activity (AID 2282997); details: BioMAP 3C HUVEC, tissue factor biomarker readout; actives raise or lower the signal
# Method in brief: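 Tissue factor on primary human umbilical vein endothelium was read by ELISA 24 h after dosing, gain or loss relative to DMSO. Cytotoxicity ran alongside via SRB (0.1%, TCA-fixed, 560 nm).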
# [15] = BSK_3C_uPAR: BioMAP Diversity Plus: 3C Assay for Urokinase-type plasminogen activator receptor (uPAR) Biomarker Activity (AID 2282998); details: BioMAP 3C HUVEC, uPAR biomarker ELISA; actives raise or lower the signal
# Method in brief: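 Primary human umbilical vein endothelial cells, 3C system; surface uPAR measured by ELISA 24 h after dosing. Cytotoxicity via SRB total protein in parallel cultures; bidirectional fit against DMSO.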
# [16] = BSK_3C_VCAM1: BioMAP Diversity Plus: 3C Assay for Vascular cell adhesion molecule 1 (VCAM1) Biomarker Activity (AID 2282999); details: BioMAP 3C HUVEC, VCAM1 ELISA, cytokine-stimulated; actives raise or lower the signal
# Method in brief: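 Vascular primary endothelium (human umbilical vein) was exposed to chemicals and assayed 24 h later. VCAM-1 levels came from ELISA, with DMSO serving as baseline for bidirectional fitting.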
# [17] = molecular target: Oxysterols receptor LXR-beta (Homo sapiens) (UniProt P55055); experiment: ATG_LXRb_TRANS: Attagene TRANS-FACTORIAL HepG2 Assay for human Liver X Receptor beta (LXRb) (AID 2282981; active = hit-call score of the fitted dose curve at least 0.9, where 1 is the maximum); details: HepG2 Attagene TRANS GAL4-LXRb reporter, mRNA
# Chain of Oxysterols receptor LXR-beta (Homo sapiens) (P55055 whole entry, looked up, the tested form may be a part): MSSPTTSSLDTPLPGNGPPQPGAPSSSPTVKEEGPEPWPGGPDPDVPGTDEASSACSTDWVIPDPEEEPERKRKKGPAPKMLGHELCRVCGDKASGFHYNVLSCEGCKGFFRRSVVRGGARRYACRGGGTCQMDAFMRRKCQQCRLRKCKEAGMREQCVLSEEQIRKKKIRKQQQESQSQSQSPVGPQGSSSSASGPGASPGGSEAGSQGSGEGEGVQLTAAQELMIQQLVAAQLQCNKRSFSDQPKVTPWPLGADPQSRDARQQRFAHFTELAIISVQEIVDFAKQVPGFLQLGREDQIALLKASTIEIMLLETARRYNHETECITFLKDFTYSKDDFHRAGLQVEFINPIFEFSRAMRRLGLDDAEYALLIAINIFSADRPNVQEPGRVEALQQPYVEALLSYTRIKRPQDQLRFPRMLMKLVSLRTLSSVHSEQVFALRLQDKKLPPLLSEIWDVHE
# Method in brief: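 Measures induction of a Gal4-driven reporter transcript in HepG2 cells expressing an exogenous LXRb-Gal4 fusion. Cells are exposed to compound for 24 h before RNA isolation and RT-PCR with capillary electrophoresis detection.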
compound,measurement,setting,value
CCCCc1ccc2ccccc2c1S(=O)(=O)O,outcome,[1],inactive
same,outcome,[2],inactive
same,outcome,[3],inactive
same,outcome,[4],inactive
same,outcome,[5],inactive
same,outcome,[6],inactive
same,outcome,[7],inactive
same,AC50,[8],8.84 µM (active)
same,outcome,[9],inactive
same,outcome,[10],inactive
same,outcome,[11],inactive
FC(F)(F)C1(F)C(F)(F)C(F)(F)C(F)(F)C(F)(C(F)(F)F)C1(F)F (stereo not drawn),outcome,[12],inactive
same,outcome,[2],inactive
same,outcome,[4],inactive
same,outcome,[5],inactive
same,outcome,[6],inactive
same,outcome,[13],inactive
same,outcome,[7],inactive
same,outcome,[9],inactive
same,outcome,[10],inactive
same,outcome,[11],inactive
CCCCCCCCCCCC,outcome,[12],inactive
same,outcome,[2],inactive
same,outcome,[3],inactive
same,outcome,[4],inactive
same,outcome,[5],inactive
same,outcome,[6],inactive
same,outcome,[13],inactive
same,outcome,[7],inactive
same,outcome,[8],inactive
same,outcome,[9],inactive
same,outcome,[14],inactive
same,outcome,[15],inactive
same,outcome,[16],inactive
same,outcome,[11],inactive
COC(=O)CC(C(C)=O)C(=O)OC (stereo not drawn),outcome,[1],inactive
same,outcome,[4],inactive
same,outcome,[5],inactive
same,outcome,[6],inactive
same,outcome,[7],inactive
same,outcome,[8],inactive
same,outcome,[9],inactive
same,outcome,[10],inactive
same,outcome,[11],inactive
FC(F)(F)C(F)(F)C(F)(F)C(F)(F)I,outcome,[17],inactive
same,outcome,[2],inactive
same,outcome,[4],inactive
same,outcome,[5],inactive
same,outcome,[6],inactive
same,outcome,[13],inactive
same,outcome,[7],inactive
same,outcome,[8],inactive
same,outcome,[9],inactive
same,outcome,[10],inactive
same,outcome,[11],inactive
O=S(=O)(c1ccc(OCc2ccccc2)cc1)c1ccccc1O,outcome,[12],inactive
same,outcome,[2],inactive
same,AC50,[3],49.9 µM (active)
same,AC50,[4],33.4 µM (active)
same,outcome,[5],inactive
same,AC50,[6],33.4 µM (active)
same,outcome,[7],inactive
same,AC50,[8],8.89 µM (active)
same,AC50,[9],31.9 µM (active)
same,AC50,[10],33.4 µM (active)
same,outcome,[11],inactive
CCCCCc1ccc(O)cc1,outcome,[1],inactive
same,outcome,[12],inactive
same,outcome,[3],inactive
same,outcome,[4],inactive
same,outcome,[5],inactive
same,outcome,[6],inactive
same,outcome,[13],inactive
same,outcome,[7],inactive
same,AC50,[8],17.6 µM (active)
same,outcome,[9],inactive
same,outcome,[10],inactive
same,AC50,[14],12 µM (active)
same,AC50,[15],13.8 µM (active)
same,AC50,[16],23.7 µM (active)
same,outcome,[11],inactive
CCC(=O)O,outcome,[1],inactive
same,outcome,[12],inactive
same,outcome,[2],inactive
same,outcome,[3],inactive
same,outcome,[4],inactive
same,outcome,[5],inactive
same,outcome,[6],inactive
same,outcome,[7],inactive
same,outcome,[8],inactive
same,outcome,[9],inactive
same,outcome,[10],inactive
same,outcome,[11],inactive

# Reference: PubChem BioAssay (EPA / NIEHS)
